# Source: PubChem
# Most compounds without a hit are left out; they make up all but 19% or so of the library.
# DT40 TDP1 CPT = qHTS for Inhibitors of human tyrosyl-DNA phosphodiesterase 1 (TDP1): qHTS in cells in presence of CPT; chicken DT40 Tdp1-/-;hTDP1 cells + 20 nM CPT, ATP luminescence, 48 h; Potency, µM (titrated, usually from 46.2 µM), for the others: at the highest dose activity change, negative = growth inhibition, actives largely listed as inhibitors; 420,000 compounds, 12% hits; AID 686979, 2013; further: potency means the concentration at half of the fitted maximal effect; nearly all actives have a fitted effect of over 55% in size
#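 Chicken DT40 Tdp1-/- cells complemented with human TDP1, 400 cells/well, exposed to compounds plus 20 nM camptothecin for at least 48 h at 37 C; viability read as ATP content by CellTiter-Glo luminescence.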
# DT40 TDP1 no CPT = qHTS for Inhibitors of human tyrosyl-DNA phosphodiesterase 1 (TDP1): qHTS in cells in absence of CPT; DT40 Tdp1-/- hTDP1 cells, no CPT, ATP luminescence, 48 h; Potency, µM (series often up to 46.2 µM), without a hit: top-dose activity change, negative = growth inhibition, most hits filed as inhibitors; 420,000 compounds, 15% hits; AID 686978, 2013; further: potency means the concentration at half of the fitted maximal effect; nearly all actives have a fitted effect of over 55% in size
#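 A cellular qHTS used chicken DT40 cells lacking endogenous Tdp1 but carrying stably transfected human TDP1. Compounds were applied without camptothecin, and cell growth kinetics were judged by ATP-dependent luminescence after ≥48 hr.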
# HT1080-NT tox = qHTS for induction of synthetic lethality in tumor cells producing 2HG: qHTS for the HT-1080-NT fibrosarcoma cell line. 360,000 compounds, 1.6% hits. HT-1080-NT fibrosarcoma viability, CellTiter-Glo ATP luminescence, 48 h. Potency, µM (doses to about 46.1 µM), inactives show top-dose activity, negative = less viability, hits mostly cytotoxic;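 further: NT is the 2HG producing partner of a matched IDH1 knockdown line; potency means the concentration at half of the fitted maximal effect; 0% = DMSO-treated cells and -100% = media-only wells without cells; nearly all actives have a fitted effect of over 55% in size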
#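 Toxicity toward the 2HG-producing NT line was scored as %Activity, normalised to DMSO and no-cell wells, from CellTiter-Glo luminescence after 48 hours' treatment.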
# HT1080 IDH1KD tx = qHTS for induction of synthetic lethality in tumor cells producing 2HG: qHTS for the HT-1080-IDH1KD cell line; HT-1080 IDH1 knockdown viability, ATP luminescence, 48 h; Potency, µM (doses to about 46.1 µM), for inactives: top-dose activity, negative = toxicity, actives largely listed as cytotoxic; 360,000 compounds, 2% hits;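 further: potency means the concentration at half of the fitted maximal effect; 0% = DMSO wells and -100% = cell-free medium wells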
#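 IDH1KD HT-1080 cells, 750/well, RPMI + 5% FBS; compound pinned after 2 h settling; 48 h, 37 °C; CellTiter-Glo luminescence; % activity normalised to DMSO and no-cell wells; curves fitted, classed by r2 and efficacy.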
# IL-1B inflam inh = qHTS for Inhibitors of Inflammasome Signaling: IL-1-beta AlphaLISA Primary Screen; THP-1 LPS/ATP IL-1B secretion, AlphaLISA, 16 h; stronger effect = lower value; 360,000 compounds, 4.7% hits; activity change, % at 57.5 µM; in the data active means activity change below about -50%; inconclusive means mostly about -30% to -49%
#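 Secreted IL-1B measured by AlphaLISA bead assay after 16 h compound exposure of THP-1 cells; compounds (final up to 57.5 uM) added 1 h before LPS (250 ng/mL) and ATP (1.25 mM) stimulation; lower signal means less secretion.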
# Starred values were filed as active, the others as inactive; ? = inconclusive; . = no result given; [ ] = remark or other dose. Unless noted, the call rests on the fitted dose curve; in most records, active means well fitted curve in the direction sought with a large enough effect; inconclusive means small, poorly fitted or top-dose-only effect, or another doubt; inactive means no such curve, though single readings can be large; an effect the other way counts as inactive or inconclusive. Unless noted, on the % scale 0 is the no-effect control and ±100 the full control effect.
SMILES,DT40 TDP1 CPT,DT40 TDP1 no CPT,HT1080-NT tox,HT1080 IDH1KD tx,IL-1B inflam inh
Cc1ncc2c(c1CNS(=O)(=O)c1cccs1)CCN(C(=O)/C=C/c1cc(F)cc(F)c1)C2,-6%[9.04 µM],23µM*,.,.,.
CC(NS(=O)(=O)c1ccc(CCC(=O)NCc2cccnc2)cc1)c1ccccc1 (stereo not given),-18%,-55%,0%,15%,24
COCCNc1nc(-c2ccccc2F)c2sc(-c3ccccc3)cc2n1,18µM*,?,?,?,?
O=C(O)C1OCC2(CO1)COC(C(=O)O)OC2 (stereo not given),14%,-4%,0%,9%,-5
CCOc1ccccc1C(=O)Nc1cc2c(cc1N1CCCC1)n(CC)c(=O)n2CC,4.6µM*,4.6µM*,-3%,-25%,-10
O=C(O)C1CC=CCC1C(=O)N1CCN(c2nc(-c3ccccc3)c3ccccc3n2)CC1 (stereo not given),18µM*,?,-6%,-22%,-63*
NC1=NC[C@H](Cc2ccc(O)cc2)N1CCc1cc(C(F)(F)F)cc(C(F)(F)F)c1,?,?,-1%,2%,10
Cc1ccc(S(=O)(=O)N2C[C@H]3n4c(=O)ccc(=O)n4C[C@H](OC(=O)NCC4CCCCC4)[C@@]3(O)C2)cc1,2.6µM*,3.7µM*,21µM*,?,-109*
CCC(C)(C)n1nnnc1C(c1cc(OC)c(OC)c(OC)c1)N1CCN(c2ccccc2)CC1 (stereo not given),-9%,-22%,6%,11%,-3
COc1ccc([N+](=O)[O-])cc1NC(=O)C(C)Sc1ccccc1 (stereo not given),?,?,5%,3%,7
CCOc1ccc(N2C(=O)CC(Cc3cc(C)cc(C)c3)C2=O)cc1 (stereo not given),-6%,?,6%,5%,-6
CN(c1ccc(C(=O)N2CCN(c3ccc(F)cc3)CC2)cc1)S(C)(=O)=O,13µM*,?,1%,-5%,-17
Cc1ccc(SCCC(=O)N/N=C/c2cccnc2)cc1,?,-23%,2%,-3%,58
CC(C)COC(=O)Cn1cnc2ccc(Br)cc2c1=O,-7%,?,0%,1%,10
CCCN(CCC)CCNC(=O)c1cc2c(=O)n(C)c3ccccc3c2n1C,?,18µM*,-13%,-15%,-63*
O=C(CNC(=S)N(Cc1ccccc1)Cc1cccs1)NCc1ccc(F)cc1,-30%,?,-12%,-26%,-71*
COc1ncc2nc(-c3cccs3)c(=O)n(CCc3ccccc3)c2n1,18%,25%,.,.,.
COc1ccc(-c2noc(CN3CCN(c4ccccc4OC)CC3)n2)cc1OC,21µM*,?,.,.,.
N#CC1(c2ccccc2)CCCN1C(=O)c1ccc(Br)cc1 (stereo not given),-16%,-9%,13%,-15%,-5
O=C(NCc1ccc2c(c1)OCO2)C(=O)NCC1OCCCN1S(=O)(=O)c1ccccc1 (stereo not given),-3%,-25%,-10%,-4%,-6
CCN(CC)CCNC(=O)c1ccc(NC(=O)c2cn(-c3ccc(F)cc3)nc2-c2cccc(OC)c2)cc1,?,?,23µM*,21µM*,-90*
COc1cccc(N(C(=O)c2snc(C(N)=O)c2N)C(C(=O)NCC2CCCO2)c2ccc3ncccc3c2)c1 (stereo not given),7%,-19%,-7%,24%,-10
CNS(=O)(=O)c1ccc2nc(NC(=O)c3ccc(N4C(=O)CCC4=O)cc3)sc2c1,?,21µM*,-3%,1%,13
Cc1cc(Nc2ccc(Cl)cc2C)nc(-n2nc(C)cc2C)n1,5.2µM*,1.6µM*,.,.,.
